tested on: Trichuris muris adult worms; test: mean motility score (Paragon pixel variance) of adult worms (arbitrary units); higher = more motile worms, i.e. less anthelmintic effect; extreme values may be limits of the assay; conditions: 100 µM; 24 h
Description: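 Primary ex vivo screen of 409 approved drugs against adult Trichuris muris worms: one worm per well in RPMI-1640 with penicillin/streptomycin, 100 µM drug in 1% DMSO, 37 °C, 5% CO2 for 24 h. Motility was recorded with INVAPP (200-frame movies) and scored with the Paragon pixel-variance algorithm. Values are means of triplicate wells run on three occasions; levamisole was the positive control and DMSO the negative control.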

| SMILES | mean motility score |
| --- | --- |
| c1ccc2c(CC3=NCCN3)cccc2c1 [naphazoline] | 4300 |
| CCCCC1=NC2(CCCC2)C(=O)N1Cc1ccc(-c2ccccc2-c2nn[nH]n2)cc1 [irbesartan] | 2360 |
| C[C@H]1O[C@@H](n2cc(F)c(=O)[nH]c2=O)[C@H](O)[C@@H]1O [doxifluridine] | 2010 |
| O=C(O)c1cc(-c2ccc(F)cc2F)ccc1O [diflunisal] | 1040 |
| CCCN1CCCC[C@H]1C(=O)Nc1c(C)cccc1C [ropivacaine] | 2600 |
| CN1CCCN=C1COC(=O)C(O)(c1ccccc1)C1CCCCC1.Cl (stereo not given) [oxyphencyclimine hydrochloride] | 3070 |
| C=CC(N)CCC(=O)O (stereo not given) [vigabatrin] | 1690 |
| CCN(CC)C(C)CN1c2ccccc2Sc2ccccc21.Cl (stereo not given) [ethopropazine hydrochloride] | 114 |
| Cc1cccc(N(C)C(=S)Oc2ccc3ccccc3c2)c1 [tolnaftate] | 2620 |
| C=CC[C@@H]1/C=C(\C)C[C@H](C)C[C@H](OC)[C@H]2O[C@@](O)(C(=O)C(=O)N3CCCC[C@H]3C(=O)O[C@H](/C(C)=C/[C@@H]3CC[C@@H](O)[C@H](OC)C3)[C@H](C)[C@@H](O)CC1=O)[C@H](C)C[C@@H]2OC [tacrolimus] | 0 |
| CCOc1ccc2ccccc2c1C(=O)N[C@@H]1C(=O)N2[C@@H]1SC(C)(C)[C@@H]2C(=O)[O-].O.[Na+] [nafcillin sodium monohydrate] | 3570 |
| NC(=O)c1ncn([C@@H]2O[C@H](CO)[C@@H](O)[C@H]2O)c1O [mizoribine] | 2990 |
| CC(O)(P(=O)(O)O)P(=O)(O)O [etidronic acid] | 3300 |
| CNC(=O)c1cc(Oc2ccc(NC(=O)Nc3ccc(Cl)c(C(F)(F)F)c3)cc2)ccn1 [sorafenib] | 781 |
| CCOC(=O)C1=C(C)NC(C)=C(C(=O)OC)C1c1cccc([N+](=O)[O-])c1 (stereo not given) [nitrendipine] | 0 |
| Cc1nc2ccc(CN(C)c3ccc(C(=O)N[C@@H](CCC(=O)O)C(=O)O)s3)cc2c(=O)[nH]1 [raltitrexed] | 3030 |
| NS(=O)(=O)c1cc2c(cc1C(F)(F)F)NCNS2(=O)=O [hydroflumethiazide] | 1060 |
| Cn1cnc2c(F)c(Nc3ccc(Br)cc3Cl)c(C(=O)NOCCO)cc21 [selumetinib] | 3500 |
| CN1CCC(=C2c3ccccc3C=Cc3ccccc32)CC1 [cyproheptadine] | 417 |
| CC(=O)OC[C@H]1O[C@@H](n2ncc(=O)[nH]c2=O)[C@H](OC(C)=O)[C@@H]1OC(C)=O [azaribine] | 3970 |

| SMILES | mean motility score |
| --- | --- |
| CN1CCC[C@H]1c1cccnc1 [nicotine] | 0 |
| CC[C@H](C)C(=O)O[C@H]1C[C@@H](C)C=C2C=C[C@H](C)[C@H](CC[C@@H]3C[C@@H](O)CC(=O)O3)[C@H]21 [lovastatin] | 96.7 |
| CCCCC/C=C\C/C=C\C/C=C\CCCCC(=O)O [gamolenic acid] | 2970 |
| CC1(C)O[C@@H]2C[C@H]3[C@@H]4C[C@H](F)C5=CC(=O)C=C[C@]5(C)[C@@]4(F)[C@@H](O)C[C@]3(C)[C@]2(C(=O)CO)O1 [fluocinolone acetonide] | 2800 |
| COC(=O)[C@H](c1ccccc1Cl)N1CCc2sccc2C1 [clopidogrel] | 2110 |
| COc1ccc([C@@H]2Sc3ccccc3N(CCN(C)C)C(=O)[C@@H]2OC(C)=O)cc1 [diltiazem] | 2070 |
| CN(C)CC[C@@H](c1ccc(Cl)cc1)c1ccccn1.O=C(O)/C=C\C(=O)O [dexchlorpheniramine maleate] | 1140 |
| CCOC(=O)[C@H](CCc1ccccc1)N[C@@H](C)C(=O)N1Cc2cc(OC)c(OC)cc2C[C@H]1C(=O)O.Cl [moexipril hydrochloride] | 3680 |
| CC(=O)Nc1c(I)c(NC(C)=O)c(I)c(C(=O)O)c1I [diatrizoic acid] | 1110 |
| Cl.Cl.NCCc1c[nH]cn1 [histamine dihydrochloride] | 2750 |
| CC1=C(/C=C/C(C)=C/C=C/C(C)=C/CO)C(C)(C)CCC1 [retinol] | 2970 |
| N#CC[C@H](C1CCCC1)n1cc(-c2ncnc3[nH]ccc23)cn1 [ruxolitinib] | 3070 |
| Cc1ccc(C(=O)Nc2ccc(CN3CCN(C)CC3)c(C(F)(F)F)c2)cc1C#Cc1cnc2cccnn12 [ponatinib] | 1760 |
| NC(=O)OCC(COC(N)=O)c1ccccc1 [felbamate] | 5470 |
| COCCCC/C(=N\OCCN)c1ccc(C(F)(F)F)cc1 [fluvoxamine] | 2670 |
| C[C@](N)(Cc1ccc(O)c(O)c1)C(=O)O [methyldopa] | 4060 |
| NC(=O)N1c2ccccc2C=Cc2ccccc21 [carbamazepine] | 3020 |
| CC(N/C(=N/C#N)Nc1ccncc1)C(C)(C)C.O (stereo not given) [pinacidil monohydrate] | 2490 |
| C[C@@](Cc1ccc(O)c(O)c1)(NN)C(=O)O [S-carbidopa] | 3900 |
| NNCCc1ccccc1 [phenelzine] | 3810 |

Source: the supplement of paper PMC10503962
